In PubChem BioAssay (NCI):
About 83,000 compounds went through this panel and 20% of them were active in at least one assay; those are over-represented in the sample as a whole.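 Plates (96-well) were seeded with cells, treated with compound at one concentration, and incubated for 48 hours before percent growth was determined.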 Unmarked numbers belong to inactive results. The source made the active and inactive calls. Rule for the calls: active = growth percent below 10; inactive = the rest.

The molecules below were run on MDA-MB-468 breast (assay: NCI-60 one-dose screen, 48 h (100 = growth as untreated, 0 = no growth, -100 = all killed)). Conditions: 10 µM unless noted.
`COc1ccc(/C=C\c2cc(OC)c(OC)c(OC)c2)c(NS(=O)(=O)c2ccc(C(C)(C)C)cc2)c1O` showed a growth of 38.9%.
`O=S(=O)(Nc1cc(Sc2nc3ccccc3s2)c(O)c2ccccc12)c1ccc2ccccc2c1` was tested, and the growth was -0.0972% (active).
`Cc1c(C(=O)N[C@@H](Cc2ccccc2)C(=O)C(=O)NCc2ccc(F)cc2)[nH]c2ccccc2c1=O` gave a growth of 94.5%.
`C[C@]12O[C@H]1[C@H](O)c1c(cc(O)c3c1C(=O)c1cccc(O)c1-3)C2=O` was tested, and the growth was 83.3%.
With `O=C(NN=C1CCCCC1)C(=O)NN=C1CCCCC1` the growth was 113%.
For `CN1C(=O)C(=Cc2cn(Cc3ccccc3)c3ccc(Br)cc23)C(=O)N(C)C1=O`, the growth was -49.4% (active).
`CC(=O)C1=C(C)NC(NN)=NC1c1cccc(Cl)c1` (centres undefined) gave a growth of 105%.
`CCOC(=O)c1c2c(n3ccc(NC(=O)OC(C)(C)C)cc13)C(=O)c1ncccc1C2=O` was tested, and the growth was -29% (active).
For `Cc1ccc(S(=O)(=O)c2nc(-c3ccccc3)oc2SCC(N)=O)cc1`, the growth was 91.7%.
With `O=C(NN(C(=O)c1ccccc1)c1cccs1)c1ccccc1` the growth was 103%.
For `COc1ccccc1CNCCCN1C(=O)c2ccc3c4c(ccc(c24)C1=O)C(=O)N(CCCN)C3=O`, the growth was -88.1% (active).
`COc1ccc(C(c2cc(OC)c(OC)c(OC)c2)n2cncn2)cc1O` (centres undefined) was tested, and the growth was 7.88% (active).
In the case of `CCOC(=O)N/N=C\C(C)=N\NC(=O)OCC`, the growth is reported as 114%.
In the case of `COc1ccc(C2c3ccccc3NC(=O)N2C2CCN(C)CC2)c(OC)c1` (centres undefined), the growth is reported as 88.3%.
